# According to PubChem BioAssay (EPA / NIEHS):
# “And” between values parts separate entries of the source, which are not always exact repeats. Identical values can stand only once. Inconclusive results are not listed. The source made the active and inactive calls. The calls were made as follows, unless noted: active = hit-call score of the fitted dose curve at least 0.9, where 1 is the maximum; inactive = score below 0.9.
# Tests used:
# [1] = UKN2_HCS_IMR90_cell_viability: Viability Assessment in the University of Konstanz (UKN) Leist Lab Neural Crest Cell Migration Assay in human induced IMR90 Pluripotent Stem Cells (UKN2) (AID 2284233);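 also: viability of neural crest cells differentiated from IMR90 iPSC measured by calcein-AM fluorescence imaging; cells exposed to compound for 24 h after a 24 h migration phase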
# Outline: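 cMINC format, iPSC-derived neural crest (IMR90); 24 h migration (EGF/FGF, N2-S), then 24 h toxicant. Calcein-AM/H-33342 stain 30 min; fluorescence intensity by HCS; DMSO-normalised, bidirectional fitting.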
# [2] = CCTE_Mundy_HCI_Cortical_NOG_NeuronCount: CCTE's Neurite Outgrowth Assay in rat cortical cells for Neuron Count, Mundy Lab (AID 2284236; active = hit-call score of the fitted dose curve at least 0.9, where 1 is the maximum;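 also: neurons counted by imaging betaIII-tubulin and Hoechst stained cortical cells; cells exposed to compound for about 48 hours before fixation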)
# Outline: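 Read-out: neuron number by high-content imaging of betaIII-tubulin (Alexa Fluor-488) and Hoechst-labelled rat primary cortical cells.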
# [3] = CCTE_Mundy_HCI_Cortical_NOG_BPCount: CCTE's Neurite Outgrowth Assay in rat cortical cells for Branch Point Count, Mundy Lab (AID 2284237);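 as to AC50: branch points counted about two days after chemical exposure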
# Outline: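 Measured 50.33 h after dosing, this morphology endpoint uses rat primary cortical cultures labelled for betaIII-tubulin. Branch points are quantified by high-content imaging, with DMSO as negative control and baseline.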
# [4] = CCTE_Mundy_HCI_hNP1_Casp3_7: CCTE's Caspase-Glo 3/7 Assay in human neuroprogenitor cells for Apoptosis, Mundy Lab (AID 2284240)
# Outline: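 Neuroepithelial-lineage stem cells from WA09 embryonic cells were treated with chemicals after 40–44 h of culture. Twenty-four hours later, caspase-3/7 activation was detected luminescently after a 30 min room-temperature reagent step, with DMSO as baseline.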
# [5] = CCTE_Mundy_HCI_hNP1_CellTiter: CCTE's Cell Titer-Glo 2 Assay in human neuroprogenitor cells for Viability, Mundy Lab (AID 2284241; active = hit-call score of the fitted dose curve at least 0.9, where 1 is the maximum;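 as to AC50: a hit is a drop in ATP luminescence versus DMSO meaning reduced viability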)
# Outline: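 Measures ATP content in human neural progenitors derived from WA09 embryonic cells. Read-out at 26.5 hours after dosing, with DMSO serving as the negative control and baseline.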
# [6] = CCTE_Mundy_HCI_Cortical_Synap_Neur_Matur_NeuronCount: CCTE's Synaptogenesis and Neurite Maturation Assay in rat cortical cells for Neuron Count, Mundy Lab (AID 2284242; active = hit-call score of the fitted dose curve at least 0.9, where 1 is the maximum;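 as to AC50: neuron number from Hoechst nuclei and MAP2 staining by high-content imaging; hits reduce neuron count versus DMSO baseline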)
# Outline: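 Rat cortical cultures; AraC DIV 5; chemical dosing + media change DIV 7 to DIV 12 (288.33 h readout). Fix, Hoechst, anti-MAP2/anti-synaptophysin immunostain; HCI neuron count vs DMSO baseline.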
# [7] = UKN4_HCS_LUHMES_cell_viability: Viability Assessment in the University of Konstanz (UKN) Leist Lab Neurite Outgrowth Assay in human LUHMES cells (UKN4) (AID 2284232)
# Outline: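 Day-2 differentiated LUHMES, 30000 cells/well, dosed ~30 min–2 h post-seeding; 24 h treatment incl. staining; Hoechst H-33342 + calcein-AM at 23.5 h; HCS imaging; DMSO-normalized, bidirectional fit.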
structure (smiles),measurement,setting,value
CC(C)(C)c1ccc(CSc2cnn(C(C)(C)C)c(=O)c2Cl)cc1,outcome,[1],inactive
same,AC50,[2],0.0982 µM (active)
same,AC50,[3],0.00299 µM (active)
same,AC50,[4],9.49 µM (active)
same,AC50,[5],11.5 µM (active)
same,AC50,[6],0.000347 µM (active)
C=CCC1=C(C)C(OC(=O)C2C(C=C(C)C)C2(C)C)CC1=O (stereo unspecified),outcome,[7],inactive
same,outcome,[3],inactive
same,outcome,[4],inactive
same,outcome,[5],inactive
CCCCOC(=O)c1ccccc1C(=O)OCCCC,outcome,[1],inactive
same,outcome,[2],inactive
same,outcome,[3],inactive
same,outcome,[4],inactive
same,AC50,[6],81.3 µM (active)
N#Cc1nn(-c2c(Cl)cc(C(F)(F)F)cc2Cl)c(N)c1S(=O)C(F)(F)F (stereo unspecified),outcome,[7],inactive
same,AC50,[1],40 µM (active)
same,outcome,[2],inactive
same,outcome,[3],inactive
same,outcome,[4],inactive
same,outcome,[5],inactive
same,AC50,[6],15 µM (active)
C=CCC1=C(C)[C@@H](OC(=O)[C@@H]2[C@@H](C=C(C)C)C2(C)C)CC1=O,outcome,[3],inactive
same,outcome,[4],inactive
same,AC50,[5],7.56 µM (active)
same,AC50,[6],26.6 µM (active)
COC(=O)N(OC)c1ccccc1COc1ccn(-c2ccc(Cl)cc2)n1,AC50,[1],90.1 µM (active)
same,AC50,[2],0.143 µM (active)
same,AC50,[3],0.116 µM (active)
same,AC50,[4],33.5 µM (active)
same,AC50,[5],50 µM (active)
same,AC50,[6],0.0487 µM (active)
CCCCNC(=O)n1c(NC(=O)OC)nc2ccccc21,outcome,[7],inactive
same,AC50,[1],15 µM (active)
same,AC50,[3],10.3 µM (active)
same,AC50,[4],7.6 µM (active)
same,AC50,[5],10 µM (active)
CO/C=C(/C(=O)OC)c1ccccc1Oc1cc(Oc2ccccc2C#N)ncn1,outcome,[1],inactive
same,AC50,[2],4.67 µM (active)
same,AC50,[3],2.23 µM (active)
same,outcome,[4],inactive
same,AC50,[6],3.73 µM (active)
COP(N)(=O)SC (stereo unspecified),outcome,[2],inactive
same,outcome,[3],inactive
same,outcome,[4],inactive
same,outcome,[5],inactive
same,outcome,[6],inactive
CCCCC(CC)COC(=O)c1ccccc1C(=O)OCC(CC)CCCC (stereo unspecified),outcome,[1],inactive
same,AC50,[4],16.6 µM (active) and 11.1 µM (active)
same,AC50,[5],9.22 µM (active)
same,AC50,[6],7.31 µM (active) and 5.3 µM (active)
